In the library only some 3.7% were active in any assay of this set; here they are far more common.
PfHsp90 yeast 2 – growth inhibition of yeast expressing Plasmodium Hsp90 | S. cerevisiae expressing PfHsp90, BacTiter-Glo ATP, 48 h; yeast lacking PDR1 and PDR3 efflux regulators | 310,000 tested, 0.32% active | inhibition, % at 9.4 µM;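 active means every replicate shows inhibition above about 80%, whatever the replicate mean, limit read from the data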
tim23-1 inh – growth inhibitors of tim23-1 mutant yeast. S. cerevisiae tim23-1 growth, BacTiter-Glo luminescence, 24 h. inhibition, % at 20 µM. 330,000 tested, 1.3% active. AID 463212;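 active means growth inhibition of the mutant yeast at or above 50%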;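 further: temperature-sensitive mutant grown at 25 °C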
TIM10 inh – TIM10 yeast growth inhibition; S. cerevisiae TIM10 strain growth, BacTiter-Glo luminescence, 24 h; AID 463195; inhibition, % at 10 µM; 330,000 tested, 1.4% active;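 active means inhibition of 40% or more at the single tested concentration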;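 further: wild-type TIM10 isogenic control strain grown at permissive 25 °C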
NLRP3 yeast inh – NALP3 inhibition in yeast. Yeast reconstituted NLRP3/ASC/caspase-1, beta-gal luminescence, 24 h. 330,000 tested, 0.39% active. inhibition, % at 10 µM. AID 2825;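 active means inhibition of 50% or more; inactive means inhibition below 50%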
tim10-1 inh – inhibits growth of tim10-1 mutant yeast; inhibition, % at 20 µM; S. cerevisiae tim10-1 ts strain growth, BacTiter-Glo, 24 h; 330,000 tested, 2.2% active;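 active means inhibition of at least 40%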;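 further: mutant grown at 25 °C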
tim10-1 confirm – confirmation of tim10-1 mutant yeast growth inhibitors; shares compounds with tim10-1 inh; S. cerevisiae tim10-1 ts strain growth, BacTiter-Glo, 24 h; inhibition, % at 20 µM; 7,400 tested, 56% active;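 active means inhibition of yeast growth at or above a set limit in either of two repeat tests at 20 µM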;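 further: tim10-1 mutant grown at permissive 25 °C to find synthetic lethal compounds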
TIM10 conf – TIM10 yeast growth inhibition, confirmed | 4,600 tested, 63% active | shares compounds with TIM10 inh | inhibition, % at 10 µM | S. cerevisiae tim10 strain growth, BacTiter-Glo luminescence, 24 h | AID 463215;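 active means inhibition of yeast growth at or above a set limit in either of two replicates at 10 µM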; further: this counterscreen used the strain with wild-type TIM10
Of the large screens only hits and unclear results are named; the others gave an inactive call (follow-up assays come after a bar, where shown); ! = not confirmed by another sample.

O=C(CN1CCOCC1)Nc1ccc(Br)cc1C(=O)c1ccccc1	tim10-1 inh 40 | tim10-1 confirm inactive
Cc1cccc(-c2nc3ccc(C(=O)N4CCC5(CC4)OCCO5)cc3nc2-c2cccc(C)c2)c1	tim10-1 inh 40 | tim10-1 confirm inactive
O=C1/C(=C/c2cc([N+](=O)[O-])ccc2Cl)N2CCC1CC2	tim10-1 inh 48 | tim10-1 confirm 35
O=[N+]([O-])c1ccc(Cl)c([N+](=O)[O-])c1	tim10-1 inh 45 | tim10-1 confirm 39
COC(=O)C1CN(C#N)N(c2ccc(Cl)cc2)C12c1ccccc1-c1ccccc12 (configuration not stated)	PfHsp90 yeast 2 96, tim10-1 inh 58 | tim10-1 confirm 42
CN1CCc2nc3sc(C(=O)NC(C)(C)C)c(N)c3cc2C1	none (no result: PfHsp90 yeast 2)
Cc1ccccc1-[n+]1c(-c2ccccc2)cc(-c2ccccc2)cc1-c1ccccc1	tim10-1 inh 42 | tim10-1 confirm inactive
O=C1Nc2ccccc2C1Cc1nc2ccccc2c(=O)n1-c1ccccc1 (configuration not stated)	none
COCCNC(=O)c1c(N)n(CCC(C)C)c2nc3ccccc3nc12	TIM10 inh 42, tim10-1 inh 48 | tim10-1 confirm inactive | TIM10 conf inactive
Nc1c(C(=O)NC2CCCC2)c2nc3ccccc3nc2n1CC1CCCO1 (configuration not stated)	tim10-1 inh 56 | tim10-1 confirm inactive
Cc1oc2ccc(OC(=O)N(C)C)cc2c1C(=O)OC(C)C	tim10-1 inh 42 | tim10-1 confirm inactive
Cc1ncc(CN2CCCC(C(=O)c3sccc3C)C2)s1 (configuration not stated)	none
O=C1/C(=C/c2cccc([N+](=O)[O-])c2)N2CCC1CC2	none
C=C1C(=O)OC2CC(C)C3C=CC(=O)C3(C)C(O)C12 (configuration not stated)	none (no result: tim23-1 inh, TIM10 inh, NLRP3 yeast inh, tim10-1 inh)
O=C(COC(=O)c1cccc(O)c1)Nc1ccc(Cl)cc1C(=O)c1ccccc1	none
O=c1c2ccccc2nc(-c2ccccc2)n1-c1ccccc1	none
Cc1nn(CCC#N)c2c1P(=S)(N1CCCC1)OC(c1ccc(F)cc1)=N2 (configuration not stated)	tim10-1 inh 43 | tim10-1 confirm 33
COc1ccccc1OP(=O)(Nc1ccc(Br)cc1)Oc1ccccc1OC	none
C=C1C(=O)O[C@H]2C[C@@H](C)[C@@H]3C=CC(=O)[C@@]3(C)C[C@H]12	TIM10 inh 46, tim10-1 inh 48 (no result: PfHsp90 yeast 2) | tim10-1 confirm 47 | TIM10 conf 51
COC(=O)C1=C(c2c(C)noc2C)C[C@@H]2CC[C@H]1N2C(=O)N1CCCC1	none
Oc1ccc(C2NCc3ccccc3-n3cccc32)cc1Cl (configuration not stated)	tim10-1 inh 44! | tim10-1 confirm 34
Fc1ccc2c(c1)nnn2C1CCN(Cc2nnnn2CCc2ccccc2)CC1	tim10-1 inh 40 (no result: PfHsp90 yeast 2) | tim10-1 confirm inactive
CC1(C)CC(=O)C(C2(O)C(=O)NC(=O)NC2=O)=C(O)C1	none
c1ccc2c(c1)Sc1ccccc1N2CC1CN2CCC1CC2 (configuration not stated)	none
Nc1c(C(=O)NCC2CCCO2)c2nc3ccccc3nc2n1Cc1ccco1 (configuration not stated)	none
COCCNC(=O)CN1C(=O)C(C)N=C(c2ccccc2)c2cc(Cl)ccc21 (configuration not stated)	tim10-1 inh 41 | tim10-1 confirm inactive
O=C(O)C(Br)CBr (configuration not stated)	none
CN(C)c1ccc(C(=O)c2ccc(N(C)C)cc2)cc1	TIM10 inh 48, tim10-1 inh 40 | tim10-1 confirm inactive | TIM10 conf inactive
COc1ccc(OC)c(N2C(=O)NC(=O)/C(=C/c3ccc([N+](=O)[O-])s3)C2=O)c1	PfHsp90 yeast 2 105, TIM10 inh 89, tim10-1 inh 72 | tim10-1 confirm 70 | TIM10 conf 35
CCOC(=O)C1(CCc2ccccc2)CCN(Cc2cccc3c2OCO3)CC1	tim10-1 inh 40 | tim10-1 confirm inactive
Clc1cccc(CN2CCCCC2c2cccnc2)c1 (configuration not stated)	none
CC1(C)C(C(=O)N2CCN(c3ccc(Cl)cc3)CC2)C1(C)C	none
O=C1CC(N2CC=C(c3ccccc3)CC2)C(=O)N1c1ccc(F)cc1 (configuration not stated)	tim10-1 inh 43 | tim10-1 confirm 42
O=C(COC(=O)Cc1ccccc1)Nc1ccc(SC(F)F)cc1	tim10-1 inh 43 | tim10-1 confirm inactive
COC(=O)C(O)(c1ccc(NC(=S)NC(=O)c2ccccc2)cc1)C(F)(F)F (configuration not stated)	TIM10 inh 46, tim10-1 inh 41 (no result: PfHsp90 yeast 2) | tim10-1 confirm inactive | TIM10 conf 33
C=CCn1c(O)c(C(C)=NC2CCN(Cc3ccccc3)CC2)c(=O)[nH]c1=O	none (no result: PfHsp90 yeast 2)
c1ccc(CCn2nnnc2CN2CCC(n3nnc4ccccc43)CC2)cc1	none
CC(C)CNC(=O)c1c(N)n(Cc2ccc3c(c2)OCO3)c2nc3ccccc3nc12	tim10-1 inh 43 | tim10-1 confirm inactive
Cc1nc2c(-c3ccc(F)cc3)c(C)nn2c(C)c1CCC(=O)N1CCC2(CC1)OCCO2	tim10-1 inh 40 (no result: PfHsp90 yeast 2) | tim10-1 confirm inactive
C[C@H]1[C@@H](OS(=O)(=O)O)C[C@@H]2C[C@H]([C@@H](O)c3cc(=O)[nH]c(=O)[nH]3)NC3=NC[C@H]1N32	none (no result: tim23-1 inh, TIM10 inh, NLRP3 yeast inh, tim10-1 inh)
COc1ccc(NP(=O)(Oc2ccccc2OC)Oc2ccccc2OC)cc1	tim10-1 inh 41 | tim10-1 confirm inactive
CCCN(CC#CCO)CCC	none
CCCCNC(=O)c1c(N)n(CCCOC)c2nc3ccccc3nc12	none (no result: PfHsp90 yeast 2)
COCCCn1c(-c2ccc(OC)cc2)cc(C(=O)NC2CCCCCCC2)c1C	TIM10 inh 41, tim10-1 inh 54 | tim10-1 confirm 42 | TIM10 conf inactive
CN1C(=O)C(Cc2nc3ccccc3c(=O)n2-c2ccccc2)c2ccccc21 (configuration not stated)	TIM10 inh 52, tim10-1 inh 43 | tim10-1 confirm 37 | TIM10 conf 39
Cc1cccc(C)c1OP(N)(=O)OCC(F)(F)F (configuration not stated)	none
CN(C)Cc1c[nH]c2cc([N+](=O)[O-])ccc12	none (no result: tim23-1 inh, TIM10 inh, NLRP3 yeast inh, tim10-1 inh)
CCOC(=O)C1(CCc2ccccc2)CCN(Cc2cccc3cnccc23)CC1	none
O=C(COc1ccc2ccccc2c1)N1CCN(Cc2c[nH]c3ccccc23)CC1	tim10-1 inh 50 | tim10-1 confirm inactive
O=c1c2ccccc2[se]n1-c1ccccc1	tim10-1 inh 55 | tim10-1 confirm 90
Oc1ccccc1-[n+]1c(-c2ccccc2)cc(-c2ccccc2)cc1-c1ccccc1	none
